# This is part of a sample that, as a whole, favours compounds with a hit. Of some 79,000 tested, about 15% had one in any assay. A number with no mark means an inactive call. Activity calls are given as the source filed them. Cut-off read from the data, not from the text of the source: active = growth inhibition above about 70%; inactive = the rest.
# Tests used:
# [1] = NCI Yeast Anticancer Drug Screen. Data for the rad50 strain (AID 155);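 note: 0% = growth of vehicle-only cultures of the same strain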; conditions: S. cerevisiae rad50 strain growth inhibition, hits give high values
# Method in brief: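 Growth of the mutant yeast was measured after compound exposure and referenced to vehicle-treated cultures.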
# [2] = NCI Yeast Anticancer Drug Screen. Data for the mec2-1 strain (AID 157); conditions: S. cerevisiae mec2-1 strain, hits give high values
# Method in brief: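 Vehicle-treated cultures served as reference for growth inhibition of compound-exposed mec2-1 yeast.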
# [3] = NCI Yeast Anticancer Drug Screen. Data for the sgs1 mgt1 strain (AID 161);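 note: 0% = growth of cultures given vehicle only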; conditions: S. cerevisiae sgs1 mgt1 strain, hits give high values
# Method in brief: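 Mutant yeast exposed to compound; growth scored against vehicle-only wells.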
# [4] = NCI Yeast Anticancer Drug Screen. Data for the cln2 rad14 strain (AID 165);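 note: 0% = growth equal to vehicle treated cultures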; conditions: S. cerevisiae cln2 rad14 strain, hits give high values
# Method in brief: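 Each compound was tested on cln2 rad14 yeast. Inhibition of growth was calculated against vehicle-exposed controls.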
# [5] = NCI Yeast Anticancer Drug Screen. Data for the bub3 strain (AID 167); conditions: S. cerevisiae bub3 mutant strain, hits give high values
# Method in brief: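 Whole-cell yeast assay. The mutant strain was incubated with compounds, and growth inhibition was determined by comparison with vehicle-treated cells.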
# [6] = NCI Yeast Anticancer Drug Screen. Data for the mlh1 rad18 strain (AID 175); conditions: S. cerevisiae mlh1 rad18 strain growth inhibition, hits give high values
# Method in brief: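 Vehicle-treated cultures served as the reference for growth inhibition in a yeast strain carrying DNA damage repair alterations exposed to each compound.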
# [7] = at 5.0 µM (retest, dose inferred, filed as 0.5)
# [8] = at 50.0 µM (retest, dose inferred, filed as 5.0)
Compound,"growth inhibition [1, 7]","growth inhibition [1, 8]",growth inhibition ([1]; at 50.0 µM),"growth inhibition [2, 7]","growth inhibition [2, 8]",growth inhibition ([2]; at 50.0 µM),"growth inhibition [3, 7]","growth inhibition [3, 8]",growth inhibition ([3]; at 50.0 µM),"growth inhibition [4, 7]","growth inhibition [4, 8]",growth inhibition ([4]; at 50.0 µM),"growth inhibition [5, 7]","growth inhibition [5, 8]",growth inhibition ([5]; at 50.0 µM),"growth inhibition [6, 7]","growth inhibition [6, 8]",growth inhibition ([6]; at 50.0 µM)
CC/C(C)=N/OC(=O)Nc1ccccc1,5%,0%,39.1%,-22%,5%,17.2%,2%,20%,64.7%,5%,8%,11.2%,-74%,2%,0.05%,1%,14%,34%
Cc1ccc2ccc3c(CCN(C)C)cc4c(c3c2c1O)OCO4,-1%,22%,90.8% (active),-4%,57%,67.3%,-1%,75% (active),91.2% (active),-1%,64%,95.2% (active),-2%,86% (active),92.5% (active),-5%,53%,94.3% (active)
OC(CC(O)(C(F)(F)Cl)C(F)(F)Cl)c1ccccc1 (configuration not stated),31%,66%,88.1% (active),10%,62%,90.7% (active),42%,72% (active),92.1% (active),35%,58%,85.8% (active),37%,69%,88.6% (active),26%,59%,89.3% (active)
OC(CC(CC(O)(C(F)(F)F)C(F)(F)F)=NN=C(CC(O)(C(F)(F)F)C(F)(F)F)CC(O)(C(F)(F)F)C(F)(F)F)(C(F)(F)F)C(F)(F)F,41%,73% (active),83.7% (active),31%,92% (active),84.3% (active),32%,88% (active),78.5% (active),35%,72% (active),72% (active),37%,81% (active),82.7% (active),46%,93% (active),67.6%
OCC1CC[N-]CC1.OCC1CC[N-]CC1.[Cl][Pt+2]([Cl])([Cl])[Cl],24%,99% (active),98.4% (active),5%,97% (active),92.6% (active),33%,98% (active),96.8% (active),15%,98% (active),92.3% (active),6%,99% (active),96.2% (active),40%,98% (active),82.5% (active)
CCCN(CCC)CC(O)c1ccc2ccc3ccc(Cl)cc3c2c1 (configuration not stated),20%,98% (active),99.8% (active),18%,98% (active),99.8% (active),39%,99% (active),99.8% (active),29%,98% (active),99.6% (active),38%,98% (active),99.5% (active),27%,99% (active),99.8% (active)
C=CS(=O)(=O)c1ccc([N+](=O)[O-])cc1,-29%,98% (active),99.7% (active),-7%,99% (active),99.7% (active),21%,98% (active),99.5% (active),-16%,98% (active),99.7% (active),20%,98% (active),99.3% (active),16%,97% (active),99.2% (active)
CCCCOc1ccc(CC(O)CN2CCCCC2C)cc1 (configuration not stated),22%,49%,75.2% (active),21%,51%,52.5%,33%,61%,78% (active),36%,57%,73.7% (active),36%,71% (active),85.6% (active),24%,60%,51%
COc1cc(Nc2ccc(O)cc2)c2ncccc2c1,34%,93% (active),94.9% (active),18%,97% (active),69.2%,16%,97% (active),94.7% (active),5%,89% (active),21.1%,7%,94% (active),45.3%,33%,96% (active),94.5% (active)

# From PubChem BioAssay (NCI)
